Activity calls are given as the source filed them.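 The calls were made as follows, unless noted: active = inhibition above 20% together with a positive visual image hit; inconclusive = visual image hit but inhibition not above 20%; inactive = no visual image hit.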
Tests used:
[1] = inhibitors of TNFa-induced NFkB p65 translocation, primary screen, imaging, HUVEC, MLSMR starter and 10KST1 sets (AID 438); settings: HUVEC TNFa-induced p65 nuclear translocation; cell count: measured here: nuclei count (cytotoxicity indicator), at 2.08 µM; inhibition: at 2 µM, stronger effect = higher value, 0% TNFa-plus-vehicle, 100% no-TNFa wells;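 also: compound added about 3h40 before a 20 min TNFalpha stimulation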;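 as to inhibition: signal is the nuclear over cytoplasmic p65 intensity ratio per well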
[2] = reduction of polyQ htt aggregates in cells – imaging, exon1htt(103Q)mCFP cells, high-content imaging, primary screen (AID 483;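 active = visual image review flags a hit and inhibition of aggregation exceeds 20%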;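 also: compound exposure lasted 3 days before fixation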;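 as to nuclei count: percent of the per-plate median nuclei count of sample wells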); settings: exon1htt(103Q)mCFP cell line, aggregate imaging, at 2 µM; inhibition of aggregation: stronger effect = higher value; nuclei count: measured here: cell count, toxicity
[3] = endothelial E-selectin expression blockers – imaging, HUVEC, immunofluorescence, MLSMR starter and 10KST1 sets, primary screen (AID 487;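 active = visually confirmed hit in the image check and inhibition above 20%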;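 as to inhibition: signal is fraction of cell area covered by stained E-selectin grains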;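 as to nuclei count: 100% = median nuclei count of all wells on the same plate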); settings: HUVEC TNFalpha-induced E-selectin immunofluorescence imaging, at 2 µM; inhibition: stronger effect = higher value; nuclei count: measured here: cell number, toxicity
[4] = target: Voltage-gated potassium channel subunit beta-2 (Rattus norvegicus) (UniProt P62483); assay: inhibitors of rat Kvbeta2 reductase activity – biochemical, NADPH fluorescence, primary screen (AID 622;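 active = fluorescence slope higher than the sample average by over 3 SD, cut at about -0.22 in these data, passing the limit was not always enough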;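 also: slope of raw intensity against log time taken from 70 to 1610 s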); settings: recombinant KvBeta, 4-cyanobenzaldehyde reduction, at 10 µM, stronger effect = higher value
[5] = target: Voltage-gated potassium channel subunit beta-2 (Rattus norvegicus) (UniProt P62483); assay: enhancers of rat Kvbeta2 NADPH turnover – biochemical, NADPH fluorescence, primary screen (AID 623;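 active = NADPH fluorescence slope more negative than the mean of all samples by about 3 SD, 99.7% confidence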;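 also: fluorescence intensity change per second fitted from 20 to 320 s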); settings: Recombinant KvBeta, NADPH fluorescence decrease slope, 10 min; at 10 µM; stronger effect = lower value
[6] = target: Alpha-2C adrenergic receptor (Homo sapiens) (UniProt P18825); assay: compounds altering alpha2C-coupled GIRK flux – cell-based, HEK293 alpha2C/GIRK1/2, thallium flux, primary screen (AID 624;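 active = fluorescence slope after compound addition differing from the mean of all screened samples at 99.7% confidence, in either direction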;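 also: slope of fluorescence ratio to pre-addition baseline per second over 15 to 24 s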); settings: thallium flux BTC fluorescence, at 10 µM, actives lie on both sides
[7] = blockers of RIG-like receptor reporter activation – cell-based, Sendai virus stimulus, luciferase, 10K MLSCN set, TLR/RLR signaling modifier project, primary screen (AID 602276;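 active = inhibition at or above 50% at 10 µM; inactive = inhibition below 50%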;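 also: firefly luciferase from ISG56 promoter only with Renilla not read in this screen; 0% = Sendai virus plus DMSO and 100% = medium plus DMSO without virus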); settings: HEK293 RL24 IRF3 luciferase reporter, at 10 µM, stronger effect = higher value
[8] = TLR3 IRF3 reporter activation blockers – cell-based, poly I:C stimulus, luciferase, 10K MLSCN set, primary screen (AID 602277;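 active = inhibition of the reporter signal at or above 50%; inactive = inhibition below 50%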); settings: HEK293-TLR3 RL24 IRF3 luciferase reporter, at 10 µM, stronger effect = higher value

Voltage-gated potassium channel subunit beta-2 (Rattus norvegicus), sequence (P62483 whole entry, looked up): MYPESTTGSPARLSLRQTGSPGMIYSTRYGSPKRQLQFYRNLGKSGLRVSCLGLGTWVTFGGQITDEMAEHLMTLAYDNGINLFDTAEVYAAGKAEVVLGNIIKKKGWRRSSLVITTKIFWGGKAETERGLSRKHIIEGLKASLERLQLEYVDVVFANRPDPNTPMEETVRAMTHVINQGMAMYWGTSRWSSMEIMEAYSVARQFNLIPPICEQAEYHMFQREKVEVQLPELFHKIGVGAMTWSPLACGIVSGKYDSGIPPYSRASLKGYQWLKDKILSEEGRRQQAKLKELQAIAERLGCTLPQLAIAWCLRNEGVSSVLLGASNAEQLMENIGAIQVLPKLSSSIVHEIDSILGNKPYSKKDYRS
Alpha-2C adrenergic receptor (Homo sapiens), sequence (P18825 whole entry, looked up): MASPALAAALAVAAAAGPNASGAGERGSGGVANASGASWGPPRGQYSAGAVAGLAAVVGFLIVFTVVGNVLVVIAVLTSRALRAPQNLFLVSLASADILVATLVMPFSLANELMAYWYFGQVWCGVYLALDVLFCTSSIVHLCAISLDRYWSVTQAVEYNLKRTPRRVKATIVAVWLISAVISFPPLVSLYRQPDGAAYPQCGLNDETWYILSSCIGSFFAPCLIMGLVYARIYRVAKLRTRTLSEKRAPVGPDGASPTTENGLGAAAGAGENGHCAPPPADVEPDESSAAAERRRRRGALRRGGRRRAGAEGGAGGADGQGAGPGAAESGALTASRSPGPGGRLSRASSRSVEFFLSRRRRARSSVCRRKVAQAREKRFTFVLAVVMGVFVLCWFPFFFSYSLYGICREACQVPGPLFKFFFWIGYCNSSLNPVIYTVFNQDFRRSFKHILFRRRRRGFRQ

SMILES | cell count [1] | inhibition [1] | inhibition of aggregation [2] | nuclei count [2] [%] | inhibition [3] | nuclei count [3] [%] | fluorescence slope [4] | NADPH fluorescence slope [5] | slope [6] | inhibition [7] | inhibition [8]
O=C1N(c2ccccc2)C2CS(=O)(=O)CC2N1c1ccc(Br)cc1 (stereo not drawn) | 566 | -12.3% (inactive) | 4% (inactive) | 88.5 | -32.1% (inactive) | 127 | -0.432 (inactive) | -1.5e-05 (inactive) | 0.00616 (inactive) | 6.69% (inactive) | 17.5% (inactive)
CCOC(=O)N1CCN(c2cc(=O)n(-c3cccc(Br)c3)c(=O)[nH]2)CC1 | 532 | -10.1% (inactive) | 0.9% (inactive) | 55.8 | -13.2% (inactive) | 89.5 | -0.564 (inactive) | -2e-05 (inactive) | 0.00721 (inactive) | -10.2% (inactive) | 15.4% (inactive)
CCOC(=O)C1CCN(Cc2c(O)ccc3ccccc23)CC1 | 596 | -3% (inactive) | 3.7% (inactive) | 109 | -41.8% (inactive) | 124 | -0.5 (inactive) | -7.8e-05 (inactive) | 0.00484 (inactive) | 25.4% (inactive) | 33.8% (inactive)
OCCNc1nc2ccc(Cl)cc2[nH]1 | 433 | 2.6% (inactive) | 19.6% (inactive) | 106 | -19% (inactive) | 110 | -0.365 (inactive) | 1.9e-05 (inactive) | 0.00613 (inactive) | -12.8% (inactive) | -7.02% (inactive)
CCN1CCN(Cc2nc3c(c(=O)[nH]c(=O)n3C)n2Cc2ccccc2Cl)CC1 | 584 | 1% (inactive) | 7.9% (inactive) | 71.4 | -20.8% (inactive) | 95.5 | -0.583 (inactive) | -3.1e-05 (inactive) | 0.00512 (inactive) | 9.74% (inactive) | 29% (inactive)
COc1ccc(C)cc1NC(=O)CN(Cc1nnc(-c2ccc(Cl)cc2)o1)C1CCCC1 | 392 | 2.4% (inactive) | -4.1% (inactive) | 85.9 | -43.8% (inactive) | 110 | -0.478 (inactive) | 2.2e-05 (inactive) | 0.00634 (inactive) | -26.9% (inactive) | -33.6% (inactive)
COCCNC(=O)c1snc2ccc(Cl)cc12 | 375 | 6.7% (inactive) | 4.9% (inactive) | 89.8 | -175% (inactive) | 97.3 | -0.563 (inactive) | 3.8e-05 (inactive) | 0.00546 (inactive) | -23.6% (inactive) | -62.4% (inactive)
CCOc1cc(C2CC(=O)N3CN(C4CCCCC4)CSC3=C2C#N)ccc1O (stereo not drawn) | 818 | 2.3% (inactive) | -24.4% (inactive) | 114 | -31.4% (inactive) | 110 | -0.607 (inactive) | 1.8e-05 (inactive) | 0.00576 (inactive) | 11.2% (inactive) | 19.8% (inactive)
CS(=O)(=O)NCCSCc1c(F)cccc1Cl | 270 | 5.5% (inactive) | 0% (inactive) | 106 | -41.6% (inactive) | 96.6 | -0.527 (inactive) | -2.1e-05 (inactive) | 0.00448 (inactive) | 2.63% (inactive) | 0.999% (inactive)
CC1CCN(S(=O)(=O)c2ccc3[nH]cc(C(=O)NCCN4CCOCC4)c(=O)c3c2)CC1 | 697 | -3% (inactive) | -11.2% (inactive) | 104 | -101% (inactive) | 106 | -0.519 (inactive) | -3.8e-05 (inactive) | 0.00576 (inactive) | 8.86% (inactive) | 17.9% (inactive)
CC12CN3CC(C)(CN(C1)C3c1ccc(Cl)cc1Cl)C2=O (stereo not drawn) | 849 | -4.6% (inactive) | -26.4% (inactive) | 123 | -21.6% (inactive) | 121 | -0.557 (inactive) | -1.9e-05 (inactive) | 0.00699 (inactive) | 1.89% (inactive) | 28.2% (inactive)
Cc1nc2ccc(S(=O)(=O)NCC(=O)N(C)Cc3ccco3)cc2s1 | 355 | 5.2% (inactive) | -6.5% (inactive) | 95.6 | -12.8% (inactive) | 101 | -0.503 (inactive) | -1.2e-05 (inactive) | 0.00704 (inactive) | 14.7% (inactive) | 14.5% (inactive)
Cc1ccc(-c2cc(C(F)(F)F)n3nc(C(=O)N4CCCC4)cc3n2)cc1 | 336 | 5.5% (inactive) | 13.3% (inactive) | 107 | -148% (inactive) | 127 | -0.512 (inactive) | -1.4e-05 (inactive) | 0.00691 (inactive) | -0.996% (inactive) | -25.5% (inactive)
COc1ccc(C(=O)NCCn2ccc3ccccc32)c(OC)c1 | 280 | -2.5% (inactive) | 0.8% (inactive) | 80.1 | -40.8% (inactive) | 95.6 | -0.608 (inactive) | 6.8e-06 (inactive) | 0.00591 (inactive) | 1.44% (inactive) | -24.1% (inactive)
COc1ccc2c(c1OC)C(=O)OC2CC(=O)c1ccc(O)cc1 (stereo not drawn) | 556 | -1.1% (inactive) | -3.9% (inactive) | 114 | 43.4% (inactive) | 42.6 | -0.447 (inactive) | -4.1e-05 (inactive) | 0.00258 (inactive) | 4.78% (inactive) | 26.9% (inactive)
CCCS(=O)(=O)N1CCN(C(=O)c2cccnc2)CC1 | 374 | 5.5% (inactive) | -5.9% (inactive) | 98.3 | 18.3% (inactive) | 114 | -0.431 (inactive) | -6.9e-05 (inactive) | 0.0059 (inactive) | 8.38% (inactive) | 19.6% (inactive)
O=C1C2CC=C(Cl)CC2C(=O)N1c1ncn[nH]1 (stereo not drawn) | 329 | 5.5% (inactive) | 7.6% (inactive) | 98.3 | -62.1% (inactive) | 113 | -0.483 (inactive) | -5.8e-05 (inactive) | 0.00499 (inactive) | 12.6% (inactive) | 14% (inactive)
COCCNC(=O)C(c1ccncc1)N(C(=O)Cn1nnc2ccccc21)c1ccc(OC)cc1 (stereo not drawn) | 679 | 8.2% (inactive) | -3.2% (inactive) | 100 | 8.4% (inactive) | 99.8 | -0.481 (inactive) | -4.3e-05 (inactive) | 0.00706 (inactive) | -0.74% (inactive) | 25.1% (inactive)
c1ccc(Nc2ccccc2Nc2ccccn2)nc1 | 306 | 4.4% (inactive) | 21.6% (inactive) | 88.1 | 8.5% (inactive) | 90.5 | -0.379 (inactive) | -5.3e-06 (inactive) | 0.00758 (inactive) | 13% (inactive) | 25% (inactive)
COc1ccc(-n2ncc3c(NCCCN4CCOCC4)ncnc32)cc1 | 340 | 1.4% (inactive) | -6.2% (inactive) | 116 | 1.8% (inactive) | 118 | -0.59 (inactive) | -5.4e-05 (inactive) | 0.00402 (inactive) | 44.5% (inactive) | 7.05% (inactive)
Cc1cccc(C)c1NC(=O)CS(=O)CC(=O)NC1CCCc2ccccc21 (stereo not drawn) | 562 | -5.5% (inactive) | -3.7% (inactive) | 62.2 | -73.7% (inactive) | 108 | -0.61 (inactive) | -3e-05 (inactive) | 0.00417 (inactive) | 12.3% (inactive) | 20.9% (inactive)
O=C(Cn1cnc2c(cnn2-c2ccccc2)c1=O)NCCc1ccccc1 | 441 | 3.5% (inactive) | -9.4% (inactive) | 112 | -25% (inactive) | 113 | -0.535 (inactive) | -6.8e-07 (inactive) | 0.00728 (inactive) | 10.8% (inactive) | 17.4% (inactive)
CC(C)CN(C(=O)COC(=O)Cc1n[nH]c(=O)c2ccccc12)C1CCS(=O)(=O)C1 (stereo not drawn) | 399 | 1.7% (inactive) | 14.7% (inactive) | 96.8 | -65.6% (inactive) | 108 | -0.586 (inactive) | -1.4e-05 (inactive) | 0.00565 (inactive) | 12% (inactive) | 34.3% (inactive)
Cc1ccccc1Cn1nc(C)c(NC(=O)c2noc3c2CCc2ccccc2-3)c1C | 720 | 2.9% (inactive) | 4.7% (inactive) | 78.3 | -88.7% (inactive) | 108 | -0.588 (inactive) | 4e-06 (inactive) | 0.00754 (inactive) | 8.23% (inactive) | 0.0552% (inactive)
Cn1c(=O)c2c(nc(SCCOc3ccc4ccc(=O)oc4c3)n2C)n(C)c1=O | 581 | 3.3% (inactive) | 7.2% (inactive) | 107 | -34.8% (inactive) | 95.1 | -0.53 (inactive) | -3.8e-05 (inactive) | 0.00534 (inactive) | 5.44% (inactive) | 23.8% (inactive)
CCOC(=O)CN1CC23C=CC(O2)C(C(=O)NC2CCCC2)C3C1=O (stereo not drawn) | 671 | 4.1% (inactive) | 0.3% (inactive) | 99.1 | -66.9% (inactive) | 119 | -0.576 (inactive) | -2.3e-05 (inactive) | 0.00621 (inactive) | 11.3% (inactive) | 29.5% (inactive)
Nc1nc(SCc2nc3scc(-c4cccs4)c3c(=O)[nH]2)n[nH]1 | 473 | 3.8% (inactive) | 10.7% (inactive) | 103 | -112% (inactive) | 116 | -0.432 (inactive) | 8.2e-06 (inactive) | 0.00447 (inactive) | 1.51% (inactive) | 4.54% (inactive)
CC1(C)Cc2cccc(OCC(=O)O)c2O1 | 635 | -2.7% (inactive) | -1% (inactive) | 100 | -111% (inactive) | 108 | -0.423 (inactive) | -2.7e-05 (inactive) | 0.00676 (inactive) | 11.4% (inactive) | 17.1% (inactive)
